Bioassay records: PubChem BioAssay, National Center for Advancing Translational Sciences (NCATS)
A selection: hits, their analogues and other compounds. The true share with any hit is near 21%.
DT40 TDP1 no CPT: qHTS for Inhibitors of human tyrosyl-DNA phosphodiesterase 1 (TDP1): qHTS in cells in absence of CPT; DT40 Tdp1-/- hTDP1 cells, no CPT, ATP luminescence, 48 h; Potency, µM (highest dose often 46.2 µM), for inactives: top-dose activity change, negative = growth inhibition, usual class: inhibitors; hit rate 15% among 420,000; further: potency means the concentration at half of the fitted maximal effect; on the % scale 0 is the no-effect control and ±100 the full control effect; nearly all actives have a fitted effect of over 55% in size
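Chicken DT40 Tdp1-/- cells stably complemented with human TDP1 were seeded at 400 cells/well with DMSO in place of 20 nM camptothecin. After compound pinning, cells grew at least 48 hr at 37 °C; viability read by CellTiter-Glo luminescence.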
TDP1 cell CPT: growth inhibition of DT40 Tdp1-/-;hTDP1 cells with camptothecin (screen for TDP1 inhibitors); chicken DT40 Tdp1-/-;hTDP1 cells + 20 nM CPT, ATP luminescence, 48 h; Potency, µM (doses to about 46.2 µM), inactives show top-dose activity change, negative = growth inhibition, hits mostly inhibitors; hit rate 12% among 420,000; further: potency means the concentration at half of the fitted maximal effect; on the % scale 0 is the no-effect control and ±100 the full control effect; nearly all actives have a fitted effect of over 55% in size
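Chicken DT40 Tdp1-/- cells stably complemented with human TDP1 were seeded at 400 cells/well in medium containing 20 nM camptothecin, exposed to pin-transferred compounds, and grown at 37 °C for at least 48 hr. Viability was read as ATP luminescence.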
D3 antag: blocks the human D3 dopamine receptor; D3R cells, DiscoveRx beta-arrestin luminescence, antagonist mode; active compounds read low; hit rate 2.5% among 360,000; P35462; max response, negative = inhibition, %; in the data active means max response below about -50%; inconclusive means no clear call, values can overlap the other calls; further: on the % scale 0 is the no-effect control and ±100 the full control effect
Target sequence (P35462 whole entry, looked up): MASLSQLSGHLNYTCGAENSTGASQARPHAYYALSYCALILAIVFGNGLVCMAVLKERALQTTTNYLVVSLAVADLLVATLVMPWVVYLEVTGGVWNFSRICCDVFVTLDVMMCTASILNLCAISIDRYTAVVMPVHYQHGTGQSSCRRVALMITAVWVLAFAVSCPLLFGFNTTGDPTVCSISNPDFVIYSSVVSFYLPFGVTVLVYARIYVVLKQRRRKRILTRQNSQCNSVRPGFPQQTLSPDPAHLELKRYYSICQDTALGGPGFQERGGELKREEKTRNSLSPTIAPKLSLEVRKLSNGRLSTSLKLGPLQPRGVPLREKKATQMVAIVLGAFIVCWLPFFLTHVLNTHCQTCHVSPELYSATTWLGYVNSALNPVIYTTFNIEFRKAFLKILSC
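Cells plated overnight at 1500 cells/well, then exposed to library compounds with dopamine controls for 90 minutes at 37 degrees C. DiscoveRx reagent added for 30–60 minutes at room temperature; luminescence read, quantitative HTS format.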
ClpP mod: qHTS Assay for Activators of ClpP. ATP-dependent Clp protease proteolytic subunit (Bacillus subtilis (strain 168)), P80244. purified B. subtilis ClpP, FRET peptide cleavage, 20 min. Potency, µM (series often up to 57.5 µM), without a hit: at the highest dose activity change, negative = active. hit rate 1.9% among 340,000. AID 651965, 2013; active means well fitted falling curve with a large enough effect; inconclusive means small, poorly fitted or top-dose-only effect; inactive means no such curve, though single readings can be large or run the other way; further: potency means the concentration at half of the fitted maximal effect; the source files actives as falling curves though it sought activators and does not explain the sign; nearly all actives have a fitted effect of over 65% in size
Target sequence (P80244 whole entry, looked up): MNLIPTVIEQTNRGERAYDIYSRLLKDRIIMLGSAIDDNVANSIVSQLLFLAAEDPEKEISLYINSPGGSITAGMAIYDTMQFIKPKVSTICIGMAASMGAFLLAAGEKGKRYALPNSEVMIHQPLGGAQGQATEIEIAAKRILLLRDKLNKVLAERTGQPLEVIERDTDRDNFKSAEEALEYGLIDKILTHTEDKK
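Purified B. subtilis ClpP, 10 microg/mL final in Tris/HCl pH8 with KCl, BSA, glycerol and Tween-20, cleaved an Abz/nitrotyrosine-quenched decapeptide. Fluorescence (ex 320, em 430) was read at 0 and 20 min at room temperature. Delta was normalized to 5.8 microM ADEP and DMSO/no-enzyme controls.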
D3 ag: activates the human D3 dopamine receptor; P35462; D3R DiscoveRx beta-arrestin cells, luminescence, 90 min; max activation, %; hit rate 0.58% among 410,000; AID 652048; in the data active means max activation above about 30%; further: 0% is about no effect
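Agonist mode: compounds and dopamine controls were applied to plated cells for 90 min at 37 degrees C after an overnight attachment at 1500 cells/well. Luminescent read-out followed 30 - 60 minutes at room temperature with DiscoveRx detection reagent.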
IL1B secr inh: inflammasome signaling inhibition, IL-1 beta readout; THP-1 LPS/ATP IL-1B secretion, AlphaLISA, 16 h; active compounds read low; activity change, % at 57.5 µM; hit rate 4.7% among 360,000; AID 743279; in the data active means activity change below about -50%; inconclusive means mostly about -30% to -49%; further: on the % scale 0 is the no-effect control and ±100 the full control effect
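THP-1 cells pretreated 1 hr with compounds (up to 57.5 uM final), then stimulated with LPS (250 ng/mL final) plus ATP (1.25 mM final); secreted IL-1B measured by AlphaLISA after 16 hr, decreased signal indicating inhibition.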
Numbers without * were called inactive; u = inconclusive; x = no result given. Unless noted, the call rests on the fitted dose curve; in most records, active means well fitted inhibition curve with a large enough effect; inconclusive means small, poorly fitted or top-dose-only effect; inactive means flat fitted curve, though single readings scatter.

SMILES	DT40 TDP1 no CPT	TDP1 cell CPT	D3 antag	ClpP mod	D3 ag	IL1B secr inh
Clc1ccc(-c2nc3ccccc3[nH]2)cn1	-20.1%	0.8%	10.6	x	6.9	20.4
NS(=O)(=O)c1ccc(NC(=O)Nc2ccc(C(F)(F)F)cc2)cc1	18.4µM*	u	5.6	x	7.3	-57.9*
C#Cc1ccc(CN2CCCC(C(=O)Nc3ccccc3Oc3cccnc3)C2)cc1 (stereo unspecified)	u	u	-21.0	0.4%	-16.5	u
CC(NC(=O)c1ccc(CSc2nc3ccncc3n2Cc2ccc(F)cc2)cc1)c1ccccc1 (stereo unspecified)	u	u	x	-11.0%	-9.9	x
C(=C\c1ccccn1)/c1ccccc1	-7.0%	-6.2%	x	-5.1%	x	x
CCc1cc[n+](/C(C(=S)Nc2cccc(C)c2)=C(/[O-])c2ccc(C)c([N+](=O)[O-])c2)cc1	11.6µM*	16.4µM*	-20.6	x	-15.4	-25.8
CCOc1ccc(OCC)c(NS(=O)(=O)c2c(C(=O)N3CCC(C)CC3)c(C)n(C)c2C)c1	u	u	x	1.5%	-5.5	x
C[C@@]12CCC[C@@](C)(C(=O)O)C1CC[C@@]13C[C@@H](NCc4ccccc4)[C@@](C)(CCC12)C3 (stereo partly specified)	20.6µM*	u	-23.0	0.2%	4.2	0.0
COC(C[C@@H]1O[C@@H]1[C@H](O)COCc1ccccc1)OC	-0.7%	15.8%	-2.4	-1.1%	-1.5	16.9
O=C1C=CC[C@H](/C=C/C[C@@H](O)C[C@H](O)CCc2ccccc2)O1	u	u	-21.5	-23.2%	-5.9	-96.5*
CCOC(=O)N1CCN(C(=O)c2ccc(Cn3c(=S)[nH]c4cc(C(=O)OC)ccc4c3=O)cc2)CC1	8.2µM*	u	75.4	-1.8%	9.3	4.1
COc1ccc2c(c1)C=C(CN1CCC(CO)(CCc3ccccc3)CC1)CO2	u	u	-86.5*	x	-22.1	-60.1*
COc1ccc(/C=N/NC(=O)c2nn(-c3ccc(C)c(C)c3)c(=O)c3ccccc23)cc1	3.26µM*	9.2µM*	58.1	-6.9%	5.0	-18.0
COCCNC(=O)COC(=O)c1ccc(OCC(=O)Nc2ccccc2OC)c(OC)c1	u	u	-5.6	-3.4%	1.5	-13.5
CCC(=O)Nc1ccc(CC)cc1-c1nc2ccccc2n(Cc2ccccc2)c1=O	u	u	x	-1.4%	-13.2	x
O=C(N[C@H]1C/C=C\C[C@@H](CC(=O)N(CCO)Cc2ccccc2)C(=O)N2CCC[C@@H]2COC1=O)OCC1c2ccccc2-c2ccccc21	6.51µM*	8.2µM*	0.5	-6.2%	-7.5	48.1
COc1ccc(C(NC(=O)C2CCN(CCOc3ccc(Cl)cc3)CC2)c2cccs2)cc1 (stereo unspecified)	u	u	-80.6*	-1.7%	-17.5	-71.2*
COc1cc2c(cc1OC)CN(C(C)C(=O)Nc1ccc(NC(C)=O)cc1)CC2 (stereo unspecified)	-25.6%	-21.0%	-21.1	-2.2%	1.9	-4.6
CSc1ncc(Cl)c(C(=O)Nc2ccc(C)c(C)c2)n1	-6.6%	-7.1%	-10.4	2.9%	15.0	17.6
COc1ccc(OC)c(S(=O)(=O)CC(O)CS(=O)(=O)c2ccccc2)c1 (stereo unspecified)	-26.7%	u	-2.4	-0.1%	4.1	-15.8
Cc1cc(C)cc(NC(=O)c2cccc(C(=O)Nc3cc(C)cc(C)c3)n2)c1	u	u	2.0	-3.1%	1.5	6.4
COc1ccc(CCN2C(=O)c3[nH]nc(-c4ccccc4O)c3C2c2ccc(O)c(OC)c2)cc1 (stereo unspecified)	u	u	x	0.1%	6.9	x
COc1ccc(NC(=O)C(c2ccccc2)n2c(=O)c(-c3cc4ccccc4[nH]3)nc3ccccc32)cc1 (stereo unspecified)	16.4µM*	16.4µM*	-3.8	-13.5%	-3.9	-11.7
CCOC(=O)c1[nH]c2ccc(OC)cc2c1NC(=O)CN1CCC2(CC1)OCCO2	-15.4%	-12.9%	1.9	14.1µM*	1.2	0.0
CCN(CC)C1=CC(=[N+]2CCCC2)CC(C)(C)C1	0.517µM*	0.517µM*	-5.2	-1.4%	13.6	-10.0
SMILES	DT40 TDP1 no CPT	TDP1 cell CPT	D3 antag	ClpP mod	D3 ag	IL1B secr inh
CCOC(=O)CCCNC(=O)CCNC(=O)c1ccc(OCC(C)C)cc1	2.1%	6.5%	-12.4	0.1%	-5.6	-0.9
COc1cccc(CN(C)C(=O)CC[C@H]2O[C@@H](n3ccc(=O)[nH]c3=O)[C@H](O)[C@@H]2O)c1	1.9%	4.2%	3.5	3.1%	3.7	27.4
COc1ccc(-c2cc3nc(C)c(CCC(=O)N4CCN(c5ccc(F)cc5)CC4)c(C)n3n2)c(OC)c1	16.4µM*	23.1µM*	x	-12.5%	-1.6	x
Cn1c(=O)n(C)c2cc(N3CCCCC3)c(NC(=O)Nc3ccc(Br)cc3)cc21	u	u	x	-22.5%	6.3	x
CC(=O)NS(=O)(=O)c1ccc(NC(=O)CSc2ccc(C)cc2)cc1	5.2%	-15.6%	-10.2	x	-3.9	10.7
COc1ccc(-c2nnc3ccc(SC)nn23)cc1	u	u	-86.3*	1.5%	14.3	0.0
O=C(Nc1ccncc1)C1CCN(S(=O)(=O)c2ccc(Cl)cc2)CC1	16.4µM*	23.1µM*	2.9	x	-1.2	12.0
CC(C)c1nnc(NC(=O)CCS(=O)(=O)c2ccccc2)s1	u	16.4µM*	-3.8	x	3.7	-104.5*
CCOc1ccc(OCC)c(NC(=O)CSc2nc3cccnc3n2C)c1	u	u	35.6	-1.1%	6.9	13.5
CCN1CCN(C(=O)/C=C/c2ccc(C(C)C)cc2)CC1	-26.0%	-2.0%	u	x	-19.9	-2.7
